Measured values taken from PubChem BioAssay (EPA / NIEHS).
Results filed as inconclusive are left out. Calls of active or inactive are those of the source. How the source made its calls: active means hit-call score of the fitted dose curve at least 0.9, where 1 is the maximum; inconclusive means response in the unintended direction; inactive means score below 0.9.

Each compound was assayed against human Peroxisome Proliferator-activated Receptor alpha (PPARa), PPARA (gene 5465) (UniProt Q07869) (assay: ATG_PPARa_TRANS: Attagene TRANS-FACTORIAL HepG2 Assay for human Peroxisome Proliferator-activated Receptor alpha (PPARa) (AID 2283001);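 on AC50: potency for gain of reporter signal over DMSO so agonist or activator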).
Sequence of human Peroxisome Proliferator-activated Receptor alpha (PPARa), PPARA (gene 5465) (Q07869 whole entry, looked up, the tested form may be a part): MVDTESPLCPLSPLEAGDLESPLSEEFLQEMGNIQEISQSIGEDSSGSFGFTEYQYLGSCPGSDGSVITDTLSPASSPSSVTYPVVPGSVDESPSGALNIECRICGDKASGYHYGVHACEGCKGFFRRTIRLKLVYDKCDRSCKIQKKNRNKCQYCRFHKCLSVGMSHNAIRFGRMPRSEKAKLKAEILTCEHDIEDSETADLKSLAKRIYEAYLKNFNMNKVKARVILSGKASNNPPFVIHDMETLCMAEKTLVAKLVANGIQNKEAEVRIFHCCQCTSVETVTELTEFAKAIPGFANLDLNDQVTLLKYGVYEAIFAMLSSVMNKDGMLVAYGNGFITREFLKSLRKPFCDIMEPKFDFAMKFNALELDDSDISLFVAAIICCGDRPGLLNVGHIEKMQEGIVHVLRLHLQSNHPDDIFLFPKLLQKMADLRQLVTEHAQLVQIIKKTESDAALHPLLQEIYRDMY
Method in brief: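 Measures transcriptional activity of an exogenous chimeric PPARa-Gal4 protein in transiently transfected HepG2 cells after 24 h dosing. Reporter mRNA quantified via RT-PCR and capillary electrophoresis; DMSO served as negative control.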
CC(=O)OCc1ccccc1 was tested, and the outcome was “inactive”.
For Cc1c[nH]c(=O)[nH]c1=O, the outcome was “inactive”.
In the case of CCCC1CCCC(=O)O1 (configuration not stated), the outcome is reported as “inactive”.
With Cc1ccccc1CCO the outcome was “inactive”.
In the case of CC(CC=O)CC(C)(C)C (configuration not stated), the outcome is reported as “inactive”.
For CCOC(=O)OC(=O)OCC, the outcome was “inactive”.
CCCCOC(=O)CCC(C)=O was tested, and the outcome was “inactive”.
For CC(C)=CCl, the outcome was “inactive”.
With COC(=O)c1ccc(C(=O)OC)c(C(=O)OC)c1 the AC50 was 12.6 µM (active).
With O=S(=O)(O)c1ccc(Nc2nc(Nc3ccc(C=Cc4ccc(Nc5nc(Nc6ccc(S(=O)(=O)O)cc6)nc(N(CCO)CCO)n5)cc4S(=O)(=O)O)c(S(=O)(=O)O)c3)nc(N(CCO)CCO)n2)cc1 the outcome was “inactive”.
In the case of COC(=O)c1ccccc1C, the outcome is reported as “inactive”.
In the case of CCCCCCCCCCCCCCCCCCOS(=O)(=O)O, the AC50 is reported as 27.4 µM (active).
With CCC(C)c1ccccc1 (configuration not stated) the outcome was “inactive”.
In the case of Cc1ccc(C)c(OCCCC(C)(C)C(=O)O)c1, the AC50 is reported as 37.4 µM (active).
CCC1COC(=O)O1 (configuration not stated) was tested, and the outcome was “inactive”.
For COC(C=C(C)CCC=C(C)C)OC, the outcome was “inactive”.
For NC(=O)Nc1ccccc1, the outcome was “inactive”.
O=C(O)c1cc(O)c2ccccc2c1O was tested, and the outcome was “inactive”.
CCCSSCCC was tested, and the outcome was “inactive”.
With Cc1cc(C)c(C=O)c(C)c1 the outcome was “inactive”.
C=CCOC(=O)c1ccc(C(=O)OCC=C)c(C(=O)OCC=C)c1 was tested, and the AC50 was 8.92 µM (active).
c1ccc2cnccc2c1 was tested, and the outcome was “inactive”.
For O=C1CCCCC1C1CCCCC1 (configuration not stated), the outcome was “inactive”.
CO[Si](CCCS)(OC)OC was tested, and the outcome was “inactive”.
In the case of O=C(OCCc1ccccc1)c1ccccc1, the outcome is reported as “inactive”.
COC(=O)C=Cc1ccccc1 was tested, and the outcome was “inactive”.
For CCC(C)N (configuration not stated), the outcome was “inactive”.
For C=C(C)C(=O)OCC(O)COc1ccc(C(C)(C)c2ccc(OCC(O)COC(=O)C(=C)C)cc2)cc1 (configuration not stated), the outcome was “inactive”.
With Cc1ccc2c(c1)CCCN2 the outcome was “inactive”.
With C1CCSC1 the outcome was “inactive”.
C=CCCCCCCCCO was tested, and the outcome was “inactive”.
With CCOC(=O)c1ccc(C)cc1 the outcome was “inactive”.
For O=C(O)/C=C/c1ccccc1, the outcome was “inactive”.
With O=C(O)CC(C(=O)O)S(=O)(=O)O (configuration not stated) the outcome was “inactive”.
CCCCC/C=C\C/C=C\CCCCCCCC(=O)O was tested, and the AC50 was 28.9 µM (active).
For C/C=C/C=C/CCCCCCCO, the outcome was “inactive”.
In the case of CC(C)CC(=O)OCc1ccccc1, the outcome is reported as “inactive”.

What follows are compounds tested against human Peroxisome Proliferator-activated Receptor delta (PPARd), PPARD (gene 5467) (UniProt Q03181) (assay: ATG_PPARd_TRANS: Attagene TRANS-FACTORIAL HepG2 Assay for human Peroxisome Proliferator-activated Receptor delta (PPARd) (AID 2283002)).
Sequence of human Peroxisome Proliferator-activated Receptor delta (PPARd), PPARD (gene 5467) (Q03181 whole entry, looked up, the tested form may be a part): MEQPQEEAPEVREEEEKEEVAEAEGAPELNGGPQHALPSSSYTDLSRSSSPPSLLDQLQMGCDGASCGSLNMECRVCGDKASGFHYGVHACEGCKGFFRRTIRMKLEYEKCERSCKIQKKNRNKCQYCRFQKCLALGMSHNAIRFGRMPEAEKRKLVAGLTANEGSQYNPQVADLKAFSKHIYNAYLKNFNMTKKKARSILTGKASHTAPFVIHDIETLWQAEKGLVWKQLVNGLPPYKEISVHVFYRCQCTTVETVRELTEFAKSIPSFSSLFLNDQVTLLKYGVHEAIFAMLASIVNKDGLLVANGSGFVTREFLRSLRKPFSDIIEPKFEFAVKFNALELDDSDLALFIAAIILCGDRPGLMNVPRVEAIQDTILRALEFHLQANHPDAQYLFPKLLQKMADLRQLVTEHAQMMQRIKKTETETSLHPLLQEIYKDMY
Method in brief: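 HepG2 cells transiently transfected with GAL4-UAS multiplexed reporter units driven by exogenous chimeric NR-GAL4 proteins; 24 h compound exposure. Reporter mRNA measured by RT-PCR, 6-FAM primer extension, HpaI digestion and capillary electrophoresis; gain of signal fitted relative to DMSO.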
For CC(=O)OCc1ccccc1, the outcome was “inactive”.
With Cc1c[nH]c(=O)[nH]c1=O the outcome was “inactive”.
With CCCC1CCCC(=O)O1 (configuration not stated) the outcome was “inactive”.
Cc1ccccc1CCO was tested, and the outcome was “inactive”.
In the case of CC(CC=O)CC(C)(C)C (configuration not stated), the outcome is reported as “inactive”.
In the case of CCOC(=O)OC(=O)OCC, the outcome is reported as “inactive”.
For CCCCOC(=O)CCC(C)=O, the outcome was “inactive”.
For CC(C)=CCl, the outcome was “inactive”.
COC(=O)c1ccc(C(=O)OC)c(C(=O)OC)c1 was tested, and the outcome was “inactive”.
O=S(=O)(O)c1ccc(Nc2nc(Nc3ccc(C=Cc4ccc(Nc5nc(Nc6ccc(S(=O)(=O)O)cc6)nc(N(CCO)CCO)n5)cc4S(=O)(=O)O)c(S(=O)(=O)O)c3)nc(N(CCO)CCO)n2)cc1 was tested, and the outcome was “inactive”.
For COC(=O)c1ccccc1C, the outcome was “inactive”.
With CCCCCCCCCCCCCCCCCCOS(=O)(=O)O the AC50 was 112 µM (active).
For CCC(C)c1ccccc1 (configuration not stated), the outcome was “inactive”.
Cc1ccc(C)c(OCCCC(C)(C)C(=O)O)c1 was tested, and the outcome was “inactive”.
CCC1COC(=O)O1 (configuration not stated) was tested, and the outcome was “inactive”.
In the case of COC(C=C(C)CCC=C(C)C)OC, the outcome is reported as “inactive”.
O=C(O)c1cc(O)c2ccccc2c1O was tested, and the outcome was “inactive”.
CCCSSCCC was tested, and the outcome was “inactive”.
Cc1cc(C)c(C=O)c(C)c1 was tested, and the outcome was “inactive”.
For C=CCOC(=O)c1ccc(C(=O)OCC=C)c(C(=O)OCC=C)c1, the outcome was “inactive”.
In the case of c1ccc2cnccc2c1, the outcome is reported as “inactive”.
For CO[Si](CCCS)(OC)OC, the outcome was “inactive”.
With O=C(OCCc1ccccc1)c1ccccc1 the outcome was “inactive”.
In the case of COC(=O)C=Cc1ccccc1, the outcome is reported as “inactive”.
For CCC(C)N (configuration not stated), the outcome was “inactive”.
C=C(C)C(=O)OCC(O)COc1ccc(C(C)(C)c2ccc(OCC(O)COC(=O)C(=C)C)cc2)cc1 (configuration not stated) was tested, and the outcome was “inactive”.
For Cc1ccc2c(c1)CCCN2, the outcome was “inactive”.
With C1CCSC1 the outcome was “inactive”.
With C=CCCCCCCCCO the outcome was “inactive”.
CCOC(=O)c1ccc(C)cc1 was tested, and the outcome was “inactive”.
O=C(O)/C=C/c1ccccc1 was tested, and the outcome was “inactive”.
In the case of O=C(O)CC(C(=O)O)S(=O)(=O)O (configuration not stated), the outcome is reported as “inactive”.
With CCCCC/C=C\C/C=C\CCCCCCCC(=O)O the outcome was “inactive”.
For C/C=C/C=C/CCCCCCCO, the AC50 was 27.2 µM (active).
In the case of CC(C)CC(=O)OCc1ccccc1, the outcome is reported as “inactive”.

Each compound was assayed against human Retinoic Acid Receptor beta (RARb), RARB (gene 5915) (UniProt P10826) (assay: ATG_RARb_TRANS: Attagene TRANS-FACTORIAL HepG2 Assay for human Retinoic Acid Receptor beta (AID 2283004)).
Sequence of human Retinoic Acid Receptor beta (RARb), RARB (gene 5915) (P10826 whole entry, looked up, the tested form may be a part): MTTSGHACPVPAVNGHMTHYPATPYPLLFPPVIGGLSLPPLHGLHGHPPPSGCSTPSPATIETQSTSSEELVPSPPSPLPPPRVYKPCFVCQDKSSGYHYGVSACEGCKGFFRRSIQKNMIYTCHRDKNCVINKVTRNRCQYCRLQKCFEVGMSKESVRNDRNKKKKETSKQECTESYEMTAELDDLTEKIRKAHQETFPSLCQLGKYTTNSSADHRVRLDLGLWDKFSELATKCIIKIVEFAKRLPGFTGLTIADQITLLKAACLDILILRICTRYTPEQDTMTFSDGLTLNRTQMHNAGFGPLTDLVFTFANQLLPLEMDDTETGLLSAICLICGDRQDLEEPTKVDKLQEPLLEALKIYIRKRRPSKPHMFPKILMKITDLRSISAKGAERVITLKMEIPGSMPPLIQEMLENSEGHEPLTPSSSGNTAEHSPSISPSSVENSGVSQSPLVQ
Method in brief: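 Fluorescent capillary-electrophoresis detection of GAL4-UAS reporter mRNA defines the endpoint, with induction over DMSO-treated wells scored as activity. Transiently transfected human hepatoma HepG2 cells expressing exogenous NR–Gal4 proteins are exposed to test chemicals for 24 h.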
With CC(=O)OCc1ccccc1 the outcome was “inactive”.
With CCCC1CCCC(=O)O1 (configuration not stated) the outcome was “inactive”.
Cc1ccc(C)c(OCCCC(C)(C)C(=O)O)c1 was tested, and the outcome was “inactive”.
In the case of CCC1COC(=O)O1 (configuration not stated), the outcome is reported as “inactive”.
For NC(=O)Nc1ccccc1, the outcome was “inactive”.
In the case of O=C1CCCCC1C1CCCCC1 (configuration not stated), the outcome is reported as “inactive”.
With O=C(OCCc1ccccc1)c1ccccc1 the outcome was “inactive”.
CCC(C)N (configuration not stated) was tested, and the outcome was “inactive”.
With Cc1ccc2c(c1)CCCN2 the outcome was “inactive”.

Each compound was assayed against Retinoic acid receptor alpha (Homo sapiens) (UniProt P10276) (assay: ATG_RARa_TRANS: Attagene TRANS-FACTORIAL HepG2 Assay for human Retinoic Acid Receptor alpha (RARa) (AID 2283005)).
Sequence of Retinoic acid receptor alpha (Homo sapiens) (P10276 whole entry, looked up, the tested form may be a part): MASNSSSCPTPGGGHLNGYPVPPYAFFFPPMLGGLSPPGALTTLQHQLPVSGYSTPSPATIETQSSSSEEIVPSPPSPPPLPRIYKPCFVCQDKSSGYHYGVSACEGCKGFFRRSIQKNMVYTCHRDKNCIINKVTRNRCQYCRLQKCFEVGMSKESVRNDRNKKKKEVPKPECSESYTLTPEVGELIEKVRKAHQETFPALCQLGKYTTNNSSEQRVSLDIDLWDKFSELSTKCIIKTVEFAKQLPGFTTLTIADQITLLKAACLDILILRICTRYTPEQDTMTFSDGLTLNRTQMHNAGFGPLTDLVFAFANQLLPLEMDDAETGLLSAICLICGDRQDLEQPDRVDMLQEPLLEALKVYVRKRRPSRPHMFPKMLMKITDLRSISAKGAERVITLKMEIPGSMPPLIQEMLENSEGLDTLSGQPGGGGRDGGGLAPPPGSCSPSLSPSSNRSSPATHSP
Method in brief: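 HepG2 transiently transfected with multiplex GAL4-UAS reporter units including a human RARa–GAL4 chimera; 24 h compound exposure. Reporter mRNA quantified by RT-PCR, 6-FAM labeling and capillary electrophoresis; gain of signal versus DMSO.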
Cc1c[nH]c(=O)[nH]c1=O was tested, and the outcome was “inactive”.
For COC(=O)c1ccc(C(=O)OC)c(C(=O)OC)c1, the outcome was “inactive”.
With O=S(=O)(O)c1ccc(Nc2nc(Nc3ccc(C=Cc4ccc(Nc5nc(Nc6ccc(S(=O)(=O)O)cc6)nc(N(CCO)CCO)n5)cc4S(=O)(=O)O)c(S(=O)(=O)O)c3)nc(N(CCO)CCO)n2)cc1 the outcome was “inactive”.
In the case of CCCSSCCC, the outcome is reported as “inactive”.
For O=C1CCCCC1C1CCCCC1 (configuration not stated), the outcome was “inactive”.
COC(=O)C=Cc1ccccc1 was tested, and the outcome was “inactive”.
